Data published in PubChem BioAssay (NCATS).
Inconclusive results are not listed. Where a call stands in place of a potency, no number is given. The source made the active and inactive calls. The call rests on the fitted dose curve; in most records, active means well fitted cell-killing curve with a large enough effect; inconclusive means small, poorly fitted or top-dose-only effect, or effect the other way; inactive means no such curve, though single readings can be large or run the other way.

Assay: qHTS of pediatric cancer cell lines to identify multiple opportunities for drug repurposing: Confirmatory screen for SJ-GBM2 cells (AID 1347116);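 further: 48 hour compound exposure; nearly all actives have a fitted effect of over 60% in size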
Details: SJ-GBM2 glioblastoma cells, viability; series mostly up to 45.9 µM
From the text: Drug repurposing or repositioning has been offered as a strategy for drug development in oncology programs. This approach has special potential for childhood cancers and other rare or orphan diseases, where the expected return on new drug development has been a disincentive to pharmaceuticals.
In this project we exploit the poly-pharmacology of drugs to discover new indications via phenotypic screening of a panel of 19 well-characterized cell lines derived from solid tumors seen in children and adolescents. The goal is to identify approved drugs with previously unrecognized anticancer properties that has the potential to reveal new mechanisms and biological processes involved in carcinogenesis or drug resistance. We employed a titration-based paradigm (quantitative high-throughput screening or qHTS), where all compounds were tested at multiple concentrations for their effect on cell viability. Concentration-response curves (CRCs) were derived directly from the primary screen, and both potency and efficacy values were used to identify compounds with robust bioactivity profiles. We screened the NIH Chemical Genomics Center (NCGC) Pharmaceutical Collection (NPC) and Mechanism Interrogation Plate (MIPE) small molecule collections of approved and investigational compounds against these cell lines; and measured metabolically active cells after 48 hours of compound treatment as a proxy for cell viability.
Assay Submitter: Nathalia J. Martinez, National Center for Advancing Translational Sciences, National Institutes of Health, Rockville, MD, USA; email: natalia.martinez@nih.gov
[1] Shen, M et al. Quantitative high-throughput phenotypic screening of pediatric cancer cell lines identifies multiple opportunities for drug repurposing. Oncotarget 2017 Dec 19;9(4):4758-4772. PMID 29435139.
The cells were obtained from University of North Carolina (UNC), Pediatric Preclinical Testing Program (PPT), and Coriell Institute (CI).
qHTS cell viability assay:
Cells were assayed in growth media at a density of 500-1,000 cells/well. Five microliters of cells were dispensed into 1,536-well, white, solid-bottom, TC-treated plates (Greiner Bio One) using a multidrop dispenser and incubated at 37 degrees C, 5% CO2, under a humidified atmosphere for 5 hours. Twenty-three nanoliters of compounds and controls (neutral control DMSO or positive control bortezomib at final concentration of 2.3 µM) were subsequently transferred by Kalypsys pintool. For primary screens, the MIPE collection was tested at 11-point dilutions (final concentrations range from 0.78 nM to 46 µM) and the NPC collection at 8-point dilutions (final concentrations range from 0.59 nM to 46 µM). Compounds tested in follow-up screens were assayed at 11-point dilutions. Cells were incubated for 48 hours, followed by addition of 3 uL of CellTiter-Glo (Promega). After a 15 min incubation at room temperature, samples were analyzed for luminescence intensity using a ViewLux High-throughput CCD imager equipped with clear filters.
Potency means the concentration at half of the fitted maximal effect.

| SMILES | Potency |
| --- | --- |
| CN(C)C(=S)SSC(=S)N(C)C | 8.27 µM (active) |
| CC[n+]1c(-c2ccccc2)c2cc(N)ccc2c2ccc(N)cc21 | 3.69 µM (active) |
| COc1ccc2c(C(=O)c3ccc(Cl)cc3)c(C)n(CC(=O)O)c2c1 | inactive |
| Cc1ccc([N+](=O)[O-])[c]2c1[O][Hg]2 | 4.14 µM (active) |
| COC(=O)C1=CCCN(C)C1 | inactive |
| C[C@@H]1C[C@@H]([C@H](O)CC2CC(=O)NC(=O)C2)C(=O)[C@@H](C)C1 | 2.33 µM (active) |
| ClC1=C(Cl)C2(Cl)C(CBr)CC1(Cl)C2(Cl)Cl (stereo not given) | inactive |
| CCCCCCCCC(=O)NCc1ccc(O)c(OC)c1 | inactive |
| CN1[C@@H]2CC[C@H]1CC(OC(=O)c1cc(Cl)cc(Cl)c1)C2 (stereo not given in full) | inactive |
| C[C@@H]1O[C@@H](O[C@@H]2C=C3CC[C@@H]4[C@H](CC[C@]5(C)[C@@H](c6ccc(=O)oc6)CC[C@]45O)[C@@]3(C)CC2)[C@H](O)[C@H](O)[C@H]1O | 0.0465 µM (active) |
